Source: PubChem
In the library only some 3.7% were active in any assay of this set; here they are far more common.
TGFb inhibitor: inhibitors of TGF-b signaling | hit rate 1.2% among 410,000 | HepG2 CAGA-GFP TGF-b/SMAD3 reporter, GFP fluorescence, 18 h; TGF-beta stimulated, 500 pg/mL final | Potency, µM (top dose mostly 46.1 µM), most hits filed as inhibitors; further: nearly all actives have a fitted effect of over 65% in size
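Per well, imaged GFP fluorescence of HEPG2 CAGA-GFP cells gives the signal; cells get compound, then TGF-beta (500 pg/mL final), 18 h at 37 degrees C; %Activity versus -TGF-beta and +DMSO controls.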
S2 tox: cell viability loss in ATXN counter-screen | S2 cells (HEK-293 line with an ATXN2-luciferase reporter) viability, CellTiter-Fluor protease fluorescence, 24 h | Potency, µM (series often up to 56.7 µM), hits mostly cytotoxic | hit rate 0.49% among 400,000; further: nearly all actives have a fitted effect of over 40% in size
GLP1R inv ag: acts as inverse agonist at human GLP-1 receptor | P43220 | HEK293 GLP-1R CRE-luciferase, luminescence, 24 h; GLP-1R form is constitutively active | Potency, µM (titrated, usually from 38.3 µM), most hits filed as inhibitors | hit rate 1.6% among 410,000 | AID 624417; further: nearly all actives have a fitted effect of over 55% in size
Target sequence (P43220 whole entry, looked up): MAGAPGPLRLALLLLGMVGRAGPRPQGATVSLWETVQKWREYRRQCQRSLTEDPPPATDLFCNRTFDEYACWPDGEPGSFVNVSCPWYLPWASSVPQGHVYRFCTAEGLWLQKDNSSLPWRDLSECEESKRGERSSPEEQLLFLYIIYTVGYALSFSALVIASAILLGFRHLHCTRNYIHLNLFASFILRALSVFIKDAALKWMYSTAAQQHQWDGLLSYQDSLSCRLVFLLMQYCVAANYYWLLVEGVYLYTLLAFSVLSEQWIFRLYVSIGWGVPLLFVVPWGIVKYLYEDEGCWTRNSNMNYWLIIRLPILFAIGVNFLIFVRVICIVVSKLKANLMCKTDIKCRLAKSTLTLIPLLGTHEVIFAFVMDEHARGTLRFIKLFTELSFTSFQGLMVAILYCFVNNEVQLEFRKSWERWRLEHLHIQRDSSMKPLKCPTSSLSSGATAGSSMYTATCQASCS
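HEK293 cells stably co-expressing a cAMP-responsive luciferase reporter and constitutively active GLP-1R were seeded, incubated 12 h, then exposed to compounds for 24 h at 37 C. Luminescence was read 12 min after detection reagent; inverse agonists lower signal.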
ATXN2 expr inh: inhibitors of ATXN2 expression; Potency, µM (series often up to 57 µM), most hits filed as inhibitors; hit rate 0.72% among 360,000; HEK-293 ATXN2-luciferase reporter, luminescence, 24 h; further: nearly all actives have a fitted effect of over 55% in size
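ATXN2-luciferase reporter cells (luciferase flanked by upstream and downstream ATXN2 gene portions) were treated 24 h at 37 °C with compounds at up to 57 uM. SteadyGlo luminescence gave expression; GF-AFC fluorescence gave viability.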
GLP-1R agonist: GLP-1 receptor (human) agonism. hit rate 0.007% among 380,000. HEK293 GLP-1R CRE-luciferase, luminescence, 4-6 h; cells express a hypersensitive GLP-1R form. Potency, µM (doses to about 45.6 µM), actives largely listed as activators. AID 624172
HepG2 viability: HepG2 cytotoxicity, counter-screen for TGF-b inhibitors. HepG2 CAGA-GFP viability, ATP luminescence, 18 h. hit rate 0.76% among 410,000. Potency, µM (titrated, usually from 46.1 µM), most hits filed as cytotoxic
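HepG2 CAGA-GFP cells (1000/well, DMEM with 1% FBS) received compound, then TGF-beta at 500 pg/mL final, and were incubated 18 hours at 37 degrees C. Viability was read by CellTiter-Glo luminescence. Media-only wells were set as complete cell-killing and DMSO as no toxicity.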
Numbers stand for hits; 0 = inactive; ? = inconclusive; - = not tested or not shown. The call rests on the fitted dose curve; in most records, active means well fitted curve in the direction sought with a large enough effect; inconclusive means small, poorly fitted or top-dose-only effect, or another doubt; inactive means no such curve, though single readings can be large; an effect the other way counts as inactive or inconclusive.

SMILES	TGFb inhibitor	S2 tox	GLP1R inv ag	ATXN2 expr inh	GLP-1R agonist	HepG2 viability
Cc1cc(C)c2sc(N(Cc3cccnc3)C(=O)CCS(=O)(=O)c3ccccc3)nc2c1	2.5µM	-	0	-	-	7.1µM
COc1cc(C(=O)Nc2nonc2-c2ccc(C)c(C)c2)cc(OC)c1OC	0	0	0	0	-	0
COc1ccc(CCNC(=O)c2ccc3c(c2)OCCO3)cc1	0	?	0	0	0	0
N#C/C(=C/c1ccc(Sc2nc3ccccc3[nH]2)o1)c1cccc(Br)c1	0	?	10µM	?	0	0
COc1cc(OC)c(OC)cc1/C=C/c1cc(C(=O)O)c2ccccc2n1	0	0	0	-	0	0
COc1cccc(CNC(=O)c2ccc3c(c2)N(C)C(=O)C2CCCCN32)c1 (stereo not given)	0	0	0	0	-	0
COc1ccc(CN2CCCC(n3cc(C(=O)N4CCCCC4)nn3)C2)cc1OC (stereo not given)	-	0	-	-	-	-
COc1ccccc1CCC(=O)O	0	-	-	-	-	0
COc1cccc(N2CCN(Cc3cc(=O)oc4cc(C)ccc34)CC2)c1	?	-	0	-	-	0
CCOC(=O)c1cnc(SCc2cccc(C)c2)nc1N	0	0	10µM	0	?	0
CCc1nn(CC(=O)N2CCN(c3cccc(C(F)(F)F)c3)CC2)c(=O)c2cccn12	0	0	0	0	-	0
S=C(Nc1cccc(Cl)c1)NC1CCCCC1	0	0	8.91µM	0	0	0
Nc1ncnc2c1ncn2[C@@H]1O[C@H](CO)[C@@H](O)[C@@H]1O	0	0	0	0	0	0
O=C(NCc1ccccc1)c1nc(-c2ccc(Cl)cc2)n2c1CCCCC2	11.2µM	?	?	0	-	0
COc1cc(NS(=O)(=O)c2ccc(N)cc2)nc(C)n1	-	0	-	0	0	-
CCN(CC)C(=O)c1cccnc1	-	-	-	-	0	-
O=C(CSc1nc(=O)n(Cc2ccncc2)c2c1CCC2)Nc1cccc(F)c1	0	0	0	0	-	0
O=C(c1ccc2c(c1)C(=O)N(CCCO)C2=O)c1ccc2c(c1)C(=O)N(CCCO)C2=O	0	0	0	0	0	0
COc1ccc(C2CC(c3ccccc3)Oc3ccc(C(C)(C)C)cc32)cc1 (stereo not given)	0	-	-	-	-	0
COC(=O)c1ccc(NC(=O)c2cn(-c3ccccc3)nc2-c2ccncc2)cc1	0	0	?	0	0	7.1µM
CC(=O)NC(c1cccs1)c1cc([N+](=O)[O-])c2cccnc2c1O (stereo not given)	?	?	?	12.6µM	0	0
CCOc1ccccc1NC(=O)CCCc1nc2ccccc2c(=O)[nH]1	0	0	0	20µM	0	0
CCC(C(=O)Nc1cccc(C#N)c1)n1nc(-c2ccccc2)ccc1=O (stereo not given)	0	0	0	0	-	0
Cc1ccc(C)c(C(=O)N2CCC(c3nc4c(nnn4Cc4ccccc4)c(=O)[nH]3)CC2)c1	11µM	0	?	0	-	0
CCC1SC2=NC(C)=C(C(=O)OCC(C)C)C(/C=C/c3ccccc3OC)N2C1=O (stereo not given)	0	0	7.94µM	0	0	0
SMILES	TGFb inhibitor	S2 tox	GLP1R inv ag	ATXN2 expr inh	GLP-1R agonist	HepG2 viability
Cc1ccc(S(=O)(=O)Nc2ccc(O)c(Sc3ncn[nH]3)c2)cc1	0	0	0	0	0	0
Cn1c(=O)c(C(=O)NNC(=O)c2ccc(Br)cc2)c(O)c2ccccc21	7.08µM	?	0	0	0	0
Cn1c(CC(=O)Nc2ccccc2F)nnc1SCC(=O)Nc1nncs1	0	0	0	0	0	0
CC(C)(C)c1ccc(C(=O)Nc2ccc(Cl)cc2)cc1	0	0	0	0	0	0
Cc1ccc(C(C)(C)C)cc1S(=O)(=O)Nc1cccc(C(=O)N2CCN(c3ccccn3)CC2)c1	28.2µM	0	?	0	0	0
CCCCNC1=CC(=O)C(=O)c2ccccc21	3.5µM	?	0	-	0	7.1µM
CC(C)(NS(=O)(=O)OCC(Cl)(Cl)Cl)c1ccccc1	0	0	?	0	0	0
Cc1cc(NC(=O)COCc2cc(-c3ccc(F)cc3)on2)ccc1Br	0	-	0	-	-	0
CCCCCCCCCCCCCCCC[N+](C)(C)CC	?	17.8µM	11.2µM	14.1µM	0	0
CC(C)C(=O)Nc1cccc(C(=O)NCc2ccc3c(c2)OCO3)c1	0	0	0	0	0	0
Cc1ccccc1CN1C(=O)c2ccccc2Sc2ccc(C(=O)NC3CCCC3)cc21	0	-	0	-	-	0
Cc1cc(C2N=C(N)Nc3nc4ccccc4n32)c(C)n1-c1ccccc1Cl (stereo not given)	11.2µM	0	0	0	0	0
COc1ccc(/C=N/NS(=O)(=O)c2ccc(C)cc2)cc1OC(=O)c1ccccc1	0	0	?	0	0	0
CC(C)C(=O)Nc1ccc(N2CCN(C(=O)c3cccs3)CC2)cc1	0	0	0	0	0	0
CCN(c1cccc(C)c1)S(=O)(=O)c1nnc(NC(=O)C2CCCCC2)s1	0	-	0	-	-	0
Cc1cc2nn(-c3ccc(F)cc3)nc2cc1N	?	0	?	0	0	0
Cn1nnnc1Sc1ncnc2scc(-c3ccccc3C(F)(F)F)c12	?	?	-	?	0	0
O=[N+]([O-])c1ccc(CSc2ccc(S(=O)(=O)N3CCCCCC3)cn2)cc1	?	0	11µM	0	0	0
O=C(CCn1cnc2ccccc2c1=O)Nc1cccc(Cl)c1Cl	0	0.16µM	0	-	0	0
CCOc1ccc(N2C(=O)c3n[nH]c(-c4cccs4)c3C2c2cccc(F)c2)cc1 (stereo not given)	?	-	?	?	-	11µM
CN(C)c1nc2cc3c(cc2cc1CN(CC1CCCO1)C(=O)/C=C/c1cccs1)OCO3 (stereo not given)	-	0	-	-	-	-
CN(Cc1ccccc1)C(=O)c1ccc(Nc2nc(C(N)Cc3ccccc3)cs2)nc1 (stereo not given)	?	16µM	?	14µM	0	16µM
CNCC(O)CN(c1ccccc1)c1ccccc1 (stereo not given)	0	0	6.3µM	0	0	0
O=c1cc(-c2ccccc2Cl)oc2c(Br)ccc(O)c12	0	0	0	0	0	0
Cc1cc(NC(=O)c2ccoc2C)ccc1Br	15.8µM	0	?	0	0	0
